Drawing on PubChem BioAssay (NCI), this text covers growth inhibition for 9 molecules.

The panel holds about 79,000 compounds, 15% with a hit somewhere; the sample as a whole holds those more often. Values without a mark were called inactive. Calls of active or inactive are those of the source. Rule as the data show it: active = growth inhibition above about 70%; inactive = the rest.

The nature of test [1]: NCI Yeast Anticancer Drug Screen. Data for the rad50 strain (AID 155).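 Also: 0% = growth of vehicle-only cultures of the same strain.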 The conditions noted are these: S. cerevisiae rad50 strain growth inhibition, active compounds read high. The method in brief: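 Compounds were tested on a yeast strain with an engineered DNA damage repair alteration; the reported value is growth inhibition normalised to vehicle treatment.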
Test [2] can be described thus: NCI Yeast Anticancer Drug Screen. Data for the mec2-1 strain (AID 157). The conditions noted are these: S. cerevisiae mec2-1 strain, active compounds read high. Put shortly: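 Strain: mec2-1 (DNA repair/cell cycle alteration). Compound exposure, then growth measured; inhibition expressed relative to vehicle.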
Test [3] is described as follows: NCI Yeast Anticancer Drug Screen. Data for the sgs1 mgt1 strain (AID 161).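 Also: 0% = growth of cultures given vehicle only.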 The conditions noted are these: S. cerevisiae sgs1 mgt1 strain, active compounds read high. Put shortly: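 Inhibition of yeast growth, normalised to vehicle-treated controls, is reported for a strain bearing genetic alterations in DNA damage repair.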
Test [4] is described as follows: NCI Yeast Anticancer Drug Screen. Data for the cln2 rad14 strain (AID 165).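 Also: 0% = growth equal to vehicle treated cultures.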 The conditions noted are these: S. cerevisiae cln2 rad14 strain, active compounds read high. Put shortly:
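Compounds are applied to the cln2 rad14 yeast strain, and growth is then compared with that of vehicle-treated cultures to give inhibition.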

Test [5] can be described thus: NCI Yeast Anticancer Drug Screen. Data for the bub3 strain (AID 167). The conditions noted are these: S. cerevisiae bub3 mutant strain, active compounds read high. The method in brief:
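Growth of a checkpoint-deficient yeast mutant is measured after compound exposure. Values represent inhibition relative to vehicle.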

The nature of test [6]: NCI Yeast Anticancer Drug Screen. Data for the mlh1 rad18 strain (AID 175). The conditions noted are these: S. cerevisiae mlh1 rad18 strain growth inhibition, active compounds read high. The method in brief: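 Read-out is yeast growth inhibition, calculated against vehicle-only controls. The compound was applied to a strain engineered with DNA damage repair alterations.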
[7] abbreviates: at 5.0 µM (retest, dose inferred, filed as 0.5).
Setting [8] is: at 50.0 µM (retest, dose inferred, filed as 5.0).

Regarding `C/C([O-])=C1\Cc2ccccc2C1=O.C/C([O-])=C1\Cc2ccccc2C1=O.CC[O-].CC[O-].[Ti+4]`, the growth inhibition was 25% in test [1] (setting [7]); 25% in test [1] (setting [8]); 89% (active) in test [1] (at 50.0 µM); 17% in test [2] (setting [7]); 17% in test [2] (setting [8]); 89.4% (active) in test [2] (at 50.0 µM). Also, the growth inhibition in test [3] (setting [7]) is 4%; in test [3] (setting [8]), 4%; in test [3] (at 50.0 µM), 91.5% (active); in test [4] (setting [7]), 4%; in test [4] (setting [8]), 4%; in test [4] (at 50.0 µM), 81% (active). Moreover, the growth inhibition in test [5] (setting [7]) is 4%; in test [5] (setting [8]) it was 4%; in test [5] (at 50.0 µM), 88.6% (active); in test [6] (setting [7]), 20%; in test [6] (setting [8]), 20%; in test [6] (at 50.0 µM), 90.7% (active).
Turning to `CC1/C=C/C=C/CC/C=C/C=C/C=C/C=C/C(OC2OC(C)C(O)C(N)C2O)CC2OC(CC(O)C(O)CCC(O)CC(O)CC(O)CC(=O)OC(C)C(C)C1O)CC(O)C2C(=O)O` (configuration not stated), the growth inhibition was 98% (active) in test [1] (setting [7]); 100% (active) in test [1] (setting [8]); 99.3% (active) in test [1] (at 50.0 µM); 96% (active) in test [2] (setting [7]); 100% (active) in test [2] (setting [8]); 99.3% (active) in test [2] (at 50.0 µM). Moreover, the growth inhibition in test [3] (setting [7]) is 56%; in test [3] (setting [8]) it was 100% (active); in test [3] (at 50.0 µM), 99.2% (active); in test [4] (setting [7]), 93% (active); in test [4] (setting [8]) it was 100% (active); in test [4] (at 50.0 µM), 99.1% (active). Moreover, the growth inhibition in test [5] (setting [7]) is 99% (active); in test [5] (setting [8]), 100% (active); in test [5] (at 50.0 µM), 99.2% (active); in test [6] (setting [7]), 97% (active); in test [6] (setting [8]) it was 99% (active); in test [6] (at 50.0 µM) it was 98.5% (active).
`O=C(Oc1cccc2cccnc12)c1cccnc1`: the growth inhibition in test [1] (setting [7]) was 93% (active); in test [1] (setting [8]), 98% (active); in test [1] (at 50.0 µM), 93.5% (active); in test [2] (setting [7]) it was 58%; in test [2] (setting [8]), 99% (active); in test [2] (at 50.0 µM), 99.2% (active). Further, the growth inhibition in test [3] (setting [7]) was 89% (active); in test [3] (setting [8]), 99% (active); in test [3] (at 50.0 µM) it was 98% (active); in test [4] (setting [7]), 43%; in test [4] (setting [8]), 94% (active); in test [4] (at 50.0 µM), 92.2% (active). The growth inhibition in test [5] (setting [7]) was 97% (active); in test [5] (setting [8]), 98% (active); in test [5] (at 50.0 µM), 97.8% (active); in test [6] (setting [7]) it was 82% (active); in test [6] (setting [8]) it was 98% (active); in test [6] (at 50.0 µM), 97.5% (active).
As for `c1ccc(C2=NOC3(c4ccccc4)SC4CCCCC4CN23)cc1` (configuration not stated), the growth inhibition is 6% in test [1] (setting [7]); 97% (active) in test [1] (setting [8]); 90.3% (active) in test [1] (at 50.0 µM); -22% in test [2] (setting [7]); 98% (active) in test [2] (setting [8]); 93.7% (active) in test [2] (at 50.0 µM). Moreover, the growth inhibition in test [3] (setting [7]) was 10%; in test [3] (setting [8]), 97% (active); in test [3] (at 50.0 µM), 92.4% (active); in test [4] (setting [7]), 15%; in test [4] (setting [8]), 98% (active); in test [4] (at 50.0 µM), 90.4% (active). The growth inhibition in test [5] (setting [7]) was 25%; in test [5] (setting [8]), 97% (active); in test [5] (at 50.0 µM), 90.2% (active); in test [6] (setting [7]), 8%; in test [6] (setting [8]) it was 98% (active); in test [6] (at 50.0 µM), 90.1% (active).
Consider `O=C(O)CC/C(=N\Nc1ccccc1)C(=O)O`, for which the growth inhibition was 3% in test [1] (setting [7]); 96% (active) in test [1] (setting [8]); 97.2% (active) in test [1] (at 50.0 µM); -2% in test [2] (setting [7]); 90% (active) in test [2] (setting [8]); 98% (active) in test [2] (at 50.0 µM). For the same molecule, the growth inhibition in test [3] (setting [7]) was -8%; in test [3] (setting [8]) it was 84% (active); in test [3] (at 50.0 µM), 97.4% (active); in test [4] (setting [7]), 6%; in test [4] (setting [8]), 98% (active); in test [4] (at 50.0 µM) it was 97% (active). Further, the growth inhibition is 1% in test [5] (setting [7]); 93% (active) in test [5] (setting [8]); 97.3% (active) in test [5] (at 50.0 µM); 5% in test [6] (setting [7]); 93% (active) in test [6] (setting [8]); 97% (active) in test [6] (at 50.0 µM).
Turning to `O=C1C(=O)c2ccccc2C(O)=C1C(c1ccccc1)c1ccccc1`, the growth inhibition in test [1] (setting [7]) is 42%; in test [1] (setting [8]), 82% (active); in test [1] (at 50.0 µM), 53.5%; in test [2] (setting [7]) it was 39%; in test [2] (setting [8]), 85% (active); in test [2] (at 50.0 µM), 66%. Also, the growth inhibition was 57% in test [3] (setting [7]); 91% (active) in test [3] (setting [8]); 82.5% (active) in test [3] (at 50.0 µM); 27% in test [4] (setting [7]); 83% (active) in test [4] (setting [8]); 58.2% in test [4] (at 50.0 µM). Moreover, the growth inhibition is 18% in test [5] (setting [7]); 83% (active) in test [5] (setting [8]); 60.6% in test [5] (at 50.0 µM); 54% in test [6] (setting [7]); 90% (active) in test [6] (setting [8]); 62% in test [6] (at 50.0 µM).
Consider `CCOC(=O)c1ccccc1NC(OCC)C(=O)c1ccccc1` (configuration not stated) (tested in a mixture with another compound), for which the growth inhibition in test [1] (setting [7]) is -5%; in test [1] (setting [8]) it was 70% (active); in test [1] (at 50.0 µM) it was 75% (active); in test [2] (setting [7]) it was 5%; in test [2] (setting [8]) it was 22%; in test [2] (at 50.0 µM) it was 63.9%. In addition, the growth inhibition in test [3] (setting [7]) is 1%; in test [3] (setting [8]), 69%; in test [3] (at 50.0 µM), 90.8% (active); in test [4] (setting [7]), -3%; in test [4] (setting [8]), 12%; in test [4] (at 50.0 µM), 16.2%. In addition, the growth inhibition was -5% in test [5] (setting [7]); 71% (active) in test [5] (setting [8]); 70% (active) in test [5] (at 50.0 µM); 0% in test [6] (setting [7]); 81% (active) in test [6] (setting [8]); 90.7% (active) in test [6] (at 50.0 µM).
Take `C/C(=N\NC(N)=S)c1ccc(Oc2ccccc2)cc1`: the growth inhibition is 50% in test [1] (setting [7]); 77% (active) in test [1] (setting [8]); 98.9% (active) in test [1] (at 50.0 µM); 43% in test [2] (setting [7]); 75% (active) in test [2] (setting [8]); 98.5% (active) in test [2] (at 50.0 µM). Also, the growth inhibition in test [3] (setting [7]) was 65%; in test [3] (setting [8]), 93% (active); in test [3] (at 50.0 µM), 99% (active); in test [4] (setting [7]), 27%; in test [4] (setting [8]), 70% (active); in test [4] (at 50.0 µM), 98.5% (active). Moreover, the growth inhibition was 35% in test [5] (setting [7]); 70% (active) in test [5] (setting [8]); 98.8% (active) in test [5] (at 50.0 µM); 63% in test [6] (setting [7]); 89% (active) in test [6] (setting [8]); 97.8% (active) in test [6] (at 50.0 µM).
In the case of `C/C(=N/NC(N)=S)C(CN1CCOCC1)C(C1=C(O)c2ccccc2OC1)c1ccccc1` (configuration not stated), the growth inhibition is 26% in test [1] (setting [7]); 26% in test [1] (setting [8]); 75% (active) in test [1] (at 50.0 µM); 28% in test [2] (setting [7]); 28% in test [2] (setting [8]); 71.8% (active) in test [2] (at 50.0 µM). Moreover, the growth inhibition in test [3] (setting [7]) is 24%; in test [3] (setting [8]), 24%; in test [3] (at 50.0 µM), 80.9% (active); in test [4] (setting [7]) it was 6%; in test [4] (setting [8]), 6%; in test [4] (at 50.0 µM), 75.4% (active). Also, the growth inhibition in test [5] (setting [7]) is 24%; in test [5] (setting [8]) it was 24%; in test [5] (at 50.0 µM) it was 71% (active); in test [6] (setting [7]), 26%; in test [6] (setting [8]) it was 26%; in test [6] (at 50.0 µM), 77.7% (active).
